Values joined by “and” are separate entries in the source; they are usually repeats but may differ in a detail not shown here. Equal entries are not always repeated. Inconclusive results are not listed. A call without a number means that no potency is given here. A number with no mark means an inactive call. Active and inactive are the calls of the source. Unless noted, calls come from the whole dose curve; as a rule, active = well fitted curve in the direction sought with a large enough effect; inconclusive = small, poorly fitted or top-dose-only effect, or another doubt; inactive = no such curve, though single readings can be large; an effect the other way counts as inactive or inconclusive.
Tests used:
[1] = biological target: Cytochrome P450 2C9 (Homo sapiens) (UniProt P11712); assay: Cytochrome P450 family 2 subfamily C member 9 (CYP2C9) small molecule antagonists: luciferase biochemical (cell-free) qHTS assay (AID 1645842; active = well fitted curve in the direction sought with a large enough effect in the repeat runs; an effect the other way counts as inactive or inconclusive; note: nearly all actives have a fitted effect of over 55% in size; note: potency is the fitted concentration of half-maximal effect; for activity change, negative = inhibition: series mostly up to about 57 µM)
Sequence of Cytochrome P450 2C9 (Homo sapiens) (P11712 whole entry, looked up): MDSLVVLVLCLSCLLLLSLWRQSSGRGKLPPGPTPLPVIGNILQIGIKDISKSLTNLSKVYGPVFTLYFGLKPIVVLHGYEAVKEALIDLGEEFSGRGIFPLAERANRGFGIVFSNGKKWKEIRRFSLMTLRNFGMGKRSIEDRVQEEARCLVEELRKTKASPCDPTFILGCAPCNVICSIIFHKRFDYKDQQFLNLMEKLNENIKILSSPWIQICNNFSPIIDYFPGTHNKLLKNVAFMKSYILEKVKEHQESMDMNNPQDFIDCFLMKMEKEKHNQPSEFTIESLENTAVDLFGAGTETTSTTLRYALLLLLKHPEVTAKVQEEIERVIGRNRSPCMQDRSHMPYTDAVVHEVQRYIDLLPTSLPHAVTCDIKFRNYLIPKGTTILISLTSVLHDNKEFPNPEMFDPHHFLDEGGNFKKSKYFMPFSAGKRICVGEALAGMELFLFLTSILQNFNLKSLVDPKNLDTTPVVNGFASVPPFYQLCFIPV
How it was run: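 P450-Glo CYP2C9 system: proluciferin substrate with enzyme in mix containing 0.4% BSA, 10 min at room temperature, then NADPH regeneration solution added and incubated 1 h at 37C. Detection reagent stopped reaction; luminescence read after 20 min as RLU.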

[2] = Primary qHTS for inhibitors of nuclear receptor binding SET domain protein 2 (NSD2) in an isogenic RCH-ACV NSD2 p.E1099K mutant (9B) (AID 1645876); note: nearly all actives have a fitted effect of over 70% in size; note: potency is the fitted concentration of half-maximal effect
[3] = Primary qHTS for inhibitors of nuclear receptor binding SET domain protein 2 (NSD2) in an RCH-ACV wild type WT cells (2C) (AID 1645877); note: nearly all actives have a fitted effect of over 70% in size; note: potency is the fitted concentration of half-maximal effect
Papain (Carica papaya) = Papain (Carica papaya) (UniProt P00784); assay: Primary qHTS assay for inhibitors of the protease papain (AID 1645873);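 note: papain turnover of Z-FR-AMC read as the AMC fluorescence gain over 10 min; series mostly up to about 50 µM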
Sequence of Papain (Carica papaya) (P00784 whole entry, looked up): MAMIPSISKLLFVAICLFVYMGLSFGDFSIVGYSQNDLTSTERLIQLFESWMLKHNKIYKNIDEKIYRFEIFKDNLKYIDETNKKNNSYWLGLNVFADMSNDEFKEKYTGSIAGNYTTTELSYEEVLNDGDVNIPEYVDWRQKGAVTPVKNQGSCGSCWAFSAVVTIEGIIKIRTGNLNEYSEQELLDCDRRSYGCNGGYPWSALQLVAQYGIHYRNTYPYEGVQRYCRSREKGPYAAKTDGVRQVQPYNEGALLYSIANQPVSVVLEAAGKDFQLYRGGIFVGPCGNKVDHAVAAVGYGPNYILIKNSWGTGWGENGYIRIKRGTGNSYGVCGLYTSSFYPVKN

[4] = biological target: N-terminal Xaa-Pro-Lys N-methyltransferase 1 (Homo sapiens) (UniProt Q9BV86); assay: Confirmatory qHTS for Inhibitors of N-terminal methyltransferase 1 (NTMT1): MTaseGlo Assay (AID 1645874);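 note: luminescence from SAH made as NTMT1 methylates SPKRIA peptide using SAM; series mostly up to about 100 µM; nearly all actives have a fitted effect of over 65% in size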
Sequence of N-terminal Xaa-Pro-Lys N-methyltransferase 1 (Homo sapiens) (Q9BV86 whole entry, looked up): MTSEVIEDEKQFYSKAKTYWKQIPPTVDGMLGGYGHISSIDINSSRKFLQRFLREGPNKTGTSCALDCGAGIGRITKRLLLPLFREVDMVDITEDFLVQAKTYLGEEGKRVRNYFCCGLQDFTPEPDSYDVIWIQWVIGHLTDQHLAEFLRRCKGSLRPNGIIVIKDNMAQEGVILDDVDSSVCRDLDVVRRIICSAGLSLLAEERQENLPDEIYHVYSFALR
How it was run: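 Enzyme mix (125 nM NTMT1, 100 uM SAM) + compound, 15 min RT; + 1 uM SPKRIA, 30 min RT, dark; MTase-Glo reagent 30 min, detection solution 30 min; luminescence. % inhibition vs no-enzyme/DMSO controls, 4-parameter Hill fit.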

**Q.** For `O=C(O)c1ccccc1S`, which Potency [1] is on record?
**A.** inactive

**Q.** And the Potency [2]?
**A.** inactive

**Q.** What about the Potency [3] of the same molecule?
**A.** inactive

**Q.** For `CN1CCN(N)CC1`, which Potency [1] is on record?
**A.** inactive

**Q.** And the Potency [2]?
**A.** inactive

**Q.** What about the Potency [3] of the same molecule?
**A.** inactive

**Q.** Which outcome (Papain (Carica papaya)) does the source give for `COc1cccc2c1[C@@H]1CN(CCCCn3c(=O)[nH]c4c(sc5ncc(-c6ccccc6)nc54)c3=O)C[C@@H]1CO2` here?
**A.** inactive

**Q.** With `CC1(C)O[C@@H]2C[C@H]3[C@@H]4CCC5=CC(=O)C=C[C@]5(C)[C@@]4(F)[C@@H](O)C[C@]3(C)[C@]2(C(=O)CO)O1` as the molecule, how does the Potency [1] read?
**A.** inactive

**Q.** What about the Potency [3] of the same molecule?
**A.** 59.6 nM (active) and 13.2 nM (active)

**Q.** For `Nc1ncnc2n[nH]c(Nc3ccc(F)cc3)c12`, which outcome (Papain (Carica papaya)) is on record?
**A.** inactive

**Q.** For `CCN(CC)CC(=O)Oc1ccc(NC(C)=O)cc1`, which Potency [1] is on record?
**A.** inactive

**Q.** And the Potency [2]?
**A.** inactive

**Q.** What about the Potency [3] of the same molecule?
**A.** inactive

**Q.** For `CCOC(=O)C(=O)CCCCCCl`, which Potency [1] is on record?
**A.** 24200 nM (active)

**Q.** What about the Potency [2] of the same molecule?
**A.** inactive

**Q.** And the Potency [3]?
**A.** inactive

**Q.** Which results are given for `CCC(C(=O)OCCN1CCOC(c2ccccc2)C1C)c1ccccc1` (centres undefined)?
**A.** Potency [1]: 2190 nM (active); Potency [2]: inactive; Potency [3]: inactive

**Q.** With `C[N+](C)(C)CCO` as the molecule, how does the outcome (Papain (Carica papaya)) read?
**A.** inactive

**Q.** With `Cc1ccccc1N1CCN(CCc2nnc3n2CCCC3)CC1` as the molecule, how does the Potency [1] read?
**A.** inactive

**Q.** And the Potency [2]?
**A.** inactive

**Q.** What about the Potency [3] of the same molecule?
**A.** inactive

**Q.** Which results are given for `C=CC[N+]1([C@H]2C[C@H]3[C@@H]4CC[C@H]5C[C@H](OC(C)=O)[C@@H](N6CCCCC6)C[C@]5(C)[C@H]4CC[C@]3(C)[C@H]2OC(=O)CC)CCCCC1`?
**A.** Potency [1]: inactive; Potency [2]: inactive; Potency [3]: inactive

**Q.** With `Cc1ccc(C(=O)C(=O)O)cc1C` as the molecule, how does the Potency [1] read?
**A.** inactive

**Q.** And the Potency [2]?
**A.** inactive

**Q.** And the Potency [3]?
**A.** inactive

**Q.** For `O=C1NC(=O)/C(=C/c2ccc3c(c2)OC(F)(F)O3)S1`, which outcome (Papain (Carica papaya)) is on record?
**A.** inactive

**Q.** With `COC(=O)C1=CO[C@@H](O)[C@@H]2C(CO)=CC[C@H]12` as the molecule, how does the outcome (Papain (Carica papaya)) read?
**A.** inactive

**Q.** Which Potency [1] does the source give for `COc1ccccc1N1CCN(CC(O)COc2cc(OC)c(OC)c(OC)c2)CC1` (centres undefined) here?
**A.** inactive

**Q.** And the Potency [2]?
**A.** inactive

**Q.** And the Potency [3]?
**A.** inactive

**Q.** Which Potency [1] does the source give for `CSc1ccc(/C=C2/C(C)=C(CC(=O)O)c3cc(F)ccc32)cc1` here?
**A.** inactive

**Q.** And the Potency [2]?
**A.** inactive

**Q.** What about the Potency [3] of the same molecule?
**A.** inactive

**Q.** Which outcome (Papain (Carica papaya)) does the source give for `CCN(CC)CCNC(=O)c1ccc(NS(C)(=O)=O)cc1` here?
**A.** inactive

**Q.** With `C/C(=C1\CCOC(=O)S1)N(C=O)Cc1cnc(C)nc1N` as the molecule, how does the Potency [1] read?
**A.** inactive

**Q.** What about the Potency [2] of the same molecule?
**A.** inactive

**Q.** And the Potency [3]?
**A.** inactive

**Q.** With `NC(N)=NCCCCN=C(N)N` as the molecule, how does the outcome (Papain (Carica papaya)) read?
**A.** inactive

**Q.** For `O=C1CCCc2c(O)cccc21`, which Potency [1] is on record?
**A.** inactive

**Q.** And the Potency [2]?
**A.** inactive

**Q.** And the Potency [3]?
**A.** inactive

**Q.** For `O=C(O)/C=C(\CC(=O)O)C(=O)O`, which Potency [1] is on record?
**A.** inactive

**Q.** What about the Potency [3] of the same molecule?
**A.** inactive

**Q.** For `CC(C)=CCNc1ncnc2c1ncn2[C@@H]1O[C@H](CO)[C@@H](O)[C@H]1O`, which Potency [1] is on record?
**A.** inactive

**Q.** What about the Potency [2] of the same molecule?
**A.** 1.68 µM (active)

**Q.** And the Potency [3]?
**A.** 1.06 µM (active)

**Q.** Which Potency [1] does the source give for `CSCC[C@H](NC(=O)[C@H](Cc1c[nH]c2ccccc12)NC(=O)CCNC(=O)OC(C)(C)C)C(=O)N[C@@H](CC(=O)O)C(=O)N[C@@H](Cc1ccccc1)C(N)=O` here?
**A.** inactive

**Q.** What about the Potency [2] of the same molecule?
**A.** inactive

**Q.** What about the Potency [3] of the same molecule?
**A.** inactive

**Q.** Which Potency [1] does the source give for `Oc1ccccc1` here?
**A.** inactive

**Q.** What about the Potency [2] of the same molecule?
**A.** inactive

**Q.** What about the Potency [3] of the same molecule?
**A.** inactive

**Q.** Which activity change, negative = inhibition [1] does the source give for `CC1CN(c2cc3c(cc2F)c(=O)c(C(=O)O)cn3-c2ccc(F)cc2F)CCN1` (centres undefined) here?
**A.** 17.6% [at 4.83 µM]

**Q.** What about the activity change, negative = viability loss [2] of the same molecule?
**A.** 4.46% [at 4.96 µM]

**Q.** What about the activity change, negative = cell killing [3] of the same molecule?
**A.** -0.258% [at 4.96 µM]

**Q.** What does the source list for `Cc1c(F)cc2c(=O)c(C(=O)O)cn3c2c1CCC3C` (centres undefined)?
**A.** Potency [1]: inactive; Potency [2]: inactive; Potency [3]: inactive

**Q.** Which results are given for `CC(C)(C)C(O)/C=C/c1ccc2c(c1)OCO2` (centres undefined)?
**A.** Potency [1]: 3090 nM (active); Potency [2]: inactive; Potency [3]: inactive

**Q.** What does the source list for `CC1(C)OC(=O)Nc2ccc(Br)cc21`?
**A.** Potency [1]: inactive; Potency [2]: inactive; Potency [3]: inactive

**Q.** What does the source list for `CC(CCc1ccc2c(c1)OCO2)NN` (centres undefined)?
**A.** Potency [1]: 15500 nM (active); Potency [2]: inactive; Potency [3]: inactive

**Q.** Which outcome (Papain (Carica papaya)) does the source give for `Clc1ccc2c(c1)N=C(N1CCNCC1)c1ccccc1N2` here?
**A.** inactive

**Q.** For `CN1CCCN=C1/C=C/c1cccs1`, which Potency [4] is on record?
**A.** inactive

**Q.** What about the Potency [2] of the same molecule?
**A.** inactive

**Q.** And the Potency [3]?
**A.** inactive

**Q.** Which Potency [2] does the source give for `CCCCC(CC)CNC(=O)CC(C)OC(=O)CCC(=O)O` (centres undefined) here?
**A.** inactive

**Q.** And the Potency [3]?
**A.** inactive

**Q.** For `CC(NN)c1ccccc1` (centres undefined), which Potency [2] is on record?
**A.** inactive

**Q.** And the Potency [3]?
**A.** inactive

**Q.** Which Potency [2] does the source give for `Cn1cc(S(C)=O)c(=O)c2ccc(F)cc21` (centres undefined) here?
**A.** inactive

**Q.** What about the Potency [3] of the same molecule?
**A.** inactive

**Q.** With `CCCCOCCOC(=O)c1cccnc1` as the molecule, how does the Potency [2] read?
**A.** inactive

**Q.** What about the Potency [3] of the same molecule?
**A.** inactive

**Q.** With `CC(C)(C)c1ccc(O)c(O)c1` as the molecule, how does the Potency [2] read?
**A.** 2.17 µM (active)

**Q.** What about the Potency [3] of the same molecule?
**A.** 2.17 µM (active)

**Q.** Which outcome (Papain (Carica papaya)) does the source give for `Cc1nn(-c2ccccc2)c(C)c1/C=N/N1CCN(Cc2ccccc2)CC1` here?
**A.** inactive

**Q.** With `C/C=C(/C(=C/C)c1ccc(OC(C)=O)cc1)c1ccc(OC(C)=O)cc1` as the molecule, how does the Potency [2] read?
**A.** 5.31 µM (active)

**Q.** What about the Potency [3] of the same molecule?
**A.** 3.76 µM (active)

**Q.** With `c1ccc2c(c1)CCc1ccccc1N2` as the molecule, how does the Potency [2] read?
**A.** inactive

**Q.** What about the Potency [3] of the same molecule?
**A.** inactive

**Q.** For `CCOC(=O)Cn1cccc1-c1nc(-c2ccc(OC)cc2)c(-c2ccc(OC)cc2)s1`, which Potency [3] is on record?
**A.** inactive

**Q.** For `CCOC(=O)c1cc(=O)c2c(OCC(COc3cccc4oc(C(=O)OCC)cc(=O)c34)OC(=O)[C@@H](N)CCCCN)cccc2o1`, which Potency [2] is on record?
**A.** inactive

**Q.** And the Potency [3]?
**A.** inactive

**Q.** What does the source list for `CCC1=C[C@@H]2CN(C1)Cc1c([nH]c3ccccc13)[C@@](C(=O)OC)(c1cc3c(cc1OC)N(C)[C@H]1[C@@](O)(C(=O)OC)[C@H](OC(C)=O)[C@]4(CC)C=CCN5CC[C@]31[C@@H]54)C2`?
**A.** Potency [2]: 2.1 nM (active) and 162 nM (active); Potency [3]: 2.1 nM (active) and 162 nM (active)

**Q.** For `O=C(CS(=O)Cc1ccco1)NC/C=C\COc1cc(CN2CCCCC2)ccn1` (centres undefined), which Potency [2] is on record?
**A.** inactive

**Q.** And the Potency [3]?
**A.** inactive

**Q.** What does the source list for `CCOC(=O)C(=O)CCc1ccccc1`?
**A.** Potency [2]: inactive; Potency [3]: inactive

Reference: PubChem BioAssay (NCATS)
